# Measured values reported in PubChem BioAssay AID1851 (National Center for Advancing Translational Sciences (NCATS), 2009).
# Several values for one entry are separate records, joined by “and”; a condition that tells them apart may be missing. Equal entries are not always repeated. Hit rate of the full screen: of about 16,000 compounds, about 2,600 (16%) were called active. Not shown: some 20% with an inconclusive outcome. The list is a sample of the results. Values without a mark were called inactive. Calls come from the whole dose curve; as a rule, active = well fitted curve in the direction sought with a large enough effect; inconclusive = small, poorly fitted or top-dose-only effect, or effect the other way; inactive = no such curve, though single readings can be large or run the other way.
# Target: Cytochrome P450 2D6 (Homo sapiens) (UniProt P10635)
# Test: Cytochrome panel assay with activity outcomes
# Settings: recombinant CYP, pro-luciferin dealkylation, luminescence, p450-cyp2d6; series mostly up to 57.1 µM; activity, negative = inhibition: at the top concentration
# % is set by controls: 0 for no effect and ±100 for the full control effect.
# Chain of Cytochrome P450 2D6 (Homo sapiens) (P10635 whole entry, looked up): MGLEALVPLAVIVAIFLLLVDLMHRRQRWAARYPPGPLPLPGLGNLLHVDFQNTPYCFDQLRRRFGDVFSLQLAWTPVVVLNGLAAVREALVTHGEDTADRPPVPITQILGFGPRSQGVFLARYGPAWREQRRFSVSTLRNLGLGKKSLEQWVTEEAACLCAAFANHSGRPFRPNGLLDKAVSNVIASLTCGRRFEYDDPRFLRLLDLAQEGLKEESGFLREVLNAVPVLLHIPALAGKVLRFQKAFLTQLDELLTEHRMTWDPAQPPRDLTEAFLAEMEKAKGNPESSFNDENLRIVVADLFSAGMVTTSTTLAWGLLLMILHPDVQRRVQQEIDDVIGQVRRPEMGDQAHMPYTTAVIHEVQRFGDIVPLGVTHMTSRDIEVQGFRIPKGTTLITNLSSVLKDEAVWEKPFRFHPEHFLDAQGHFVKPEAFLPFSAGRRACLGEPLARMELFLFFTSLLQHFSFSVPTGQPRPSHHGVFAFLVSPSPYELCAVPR
Compound,"activity, negative = inhibition",AC50
O=S(=O)(/N=C(/Nc1ccc(F)cc1F)c1ccc(Cl)cc1)c1ccccc1,11.4%,–
COc1cccc(N(CC(=O)Nc2cccc(C(C)=O)c2)S(C)(=O)=O)c1,–,0.141 µM (active)
CCOC(=O)c1sc2nc3c(cc2c1N)COC(C(C)C)C3 (configuration not stated),-0.0841%,–
COc1ccccc1CCn1c(=O)c(-c2cn(C)c3ccccc23)nc2cncnc21,-10.1%,–
COCCCn1c(=S)[nH]c2ncccc2c1=O,-7.67%,–
COc1ccc(-c2nnc(SCc3cccc(C)c3)n2N)cc1,–,14.1 µM (active)
CS(=O)(=O)Nc1cccc(-c2ccc3ncnc(NCCN4CCOCC4)c3c2)c1,-8.45%,–
CC(=O)N1CCN(c2nc(C)nc3sc4c(c23)CCC(C)C4)CC1 (configuration not stated),-13.3%,–
O=C1C[C@@H](O)[C@@H](O)[C@H]2[C@@H]3C(=O)N(C[C@@H]4CCCO4)C(=O)[C@@H]3CC[C@H]12,4.56% [at 11.4 µM] and 6.17% [at 11.4 µM],–
COc1ccc(NC(=O)N2CCCC3(CCN(S(C)(=O)=O)CC3)C2)cc1,-0.845%,–
CO[C@@H]1/C=C\CC(=O)N[C@@H](C)C(=O)OC[C@@H](OC)[C@H](C)CCCC(=O)OC[C@H]1C,17% [at 11.4 µM],–
C[C@H](N[C@@H](C)COc1ccccc1)[C@H](O)c1ccc(O)cc1,–,0.316 µM (active)
C[C@H]1C[C@H]2[C@H]3CCC4=CC(=O)C=C[C@@]4(C)[C@]3(F)[C@H](O)C[C@]2(C)[C@@]1(O)C(=O)COP(=O)(O)O,2.95% [at 11.4 µM],–
COc1ccccc1-c1nc(N(C)C)c2ccccc2n1,–,3.16 µM (active)
Oc1ccc2oc3c(c2c1)CCCC3,-4.04%,–
O=c1c(CCc2ccccc2)nc2cncnc2n1Cc1ccccc1Cl,-18.3%,–
CC(=O)OC[C@@H]1O[C@@H](O/N=C2/C[C@@H](O)[C@@H](O)[C@@H]3[C@@H]4C(=O)N(Cc5ccccc5)C(=O)[C@H]4CC[C@@H]23)[C@H](OC(C)=O)[C@H](OC(C)=O)[C@@H]1OC(C)=O,–,3.98 µM (active)
CCCCC[C@H](O)c1cccc(OCc2ccc3ccccc3n2)c1,-20.4%,–
O=C(Oc1ccccc1)N1CCC2(CC1)CCN(c1ccccc1)CC2,-6.87%,–
O=C(c1ccc2nc3ccc(Cl)cc3c(=O)n2c1)N1CCOCC1,–,inactive
COc1ccc(-c2nc3cnc(OC)nc3n(-c3ccc(OC)cc3)c2=O)cc1,5.64%,–
COc1ncc2ncc(=O)n(Cc3ccc(F)cc3)c2n1,5.3%,–
CC(C)(C)OC(=O)COc1cc(OCC(=O)OC(C)(C)C)c2c(=O)cc(-c3ccccc3)oc2c1,4.28%,–
N[C@H](CCC(=O)NCC(=O)O)C(=O)O,6.41%,–
COCCN(CCOC)S(=O)(=O)c1ccc(C(=O)Nc2nc(C)c(C(C)=O)s2)cc1,-11.8%,–
COc1cccc(Cn2c(=O)c(-c3cccs3)nc3cnc(Nc4cccc(OC)c4)nc32)c1,9.04%,–

Compound,"activity, negative = inhibition",AC50
Cc1oc(-c2ccccc2)cc1C(=O)Nc1ccc(N(C)C)cc1,–,7.94 µM (active)
C[C@@H](NC(=O)/C(C#N)=C/c1ccc(O)c(O)c1)c1ccccc1,-7.05%,–
Cc1cc(C(=O)N/N=C/c2cccc(OC(=O)c3ccco3)c2)n[nH]1,–,17.8 µM (active)
Cc1ccc(SCC(=O)Nc2cccc(NC(=O)c3ccco3)c2)cc1,–,20 µM (active)
CC(C)(C)c1ccc(C(=O)NCc2ccc(Cl)cc2)cc1,23.5%,–
CCN(CC)C(=O)CSc1nc(O)cc(=O)n1CC,-3.51%,–
CC(C)N(CCNC(=O)C1CCC(=O)N1Cc1ccc(F)cc1)Cc1ccccc1 (configuration not stated),–,1.26 µM (active)
C/C(=N\NC(=O)c1cccc(C)c1)c1cccc(NC(=O)c2ccco2)c1,-0.781%,–
CCOC(=O)N1N=C(c2ccccc2)CC1(O)C(F)(F)F (configuration not stated),3.62%,–
COc1ncc2nc(-c3ccc(Cl)cc3)c(=O)n(-c3ccccc3)c2n1,-2.38%,–
CSc1nc2n(n1)C(c1cc(Br)ccc1F)C(C(=O)N(C)C)=C(C)N2 (configuration not stated),6.18%,–
O=C(NCc1ccc2c(c1)OCO2)C1CC(c2cccc(Br)c2)=NO1 (configuration not stated),–,0.891 µM (active)
Cc1ccc(C(=O)c2c[nH]c(C(=O)NCCCN3CCOCC3)c2)cc1,1.79%,–
COc1ccc2nc(NCN3C(=O)c4ccccc4C3=O)sc2c1,-19.6% [at 11.4 µM],–
Cc1ccc(C)c(N2CCN(C(=O)C3CCN(S(=O)(=O)c4cccc5nsnc45)CC3)CC2)c1,-14.1%,–
CN1CC[C@@]2(CCCN(C(=O)c3cccn3C)C2)C1,-2.76%,–
CS(=O)(=O)Nc1cccc(-c2ccc3ncnc(N4CCOCC4)c3c2)c1,-6.5%,–
CCOc1cc(-c2noc(N)c2C#N)cc(OCC)c1OCC,-9.64%,–
N#Cc1ccc(CN2CC3(CCN(C(=O)c4cccc(F)c4)CC3)C2)cc1,-5.46%,–
CC(C)=C[C@H]1[C@@H](COC(=O)c2ccccc2Cl)C1(C)C,-3.97% [at 11.4 µM],–
CC(C)=CCC/C(C)=C/CO/N=C1/C[C@@H](O)[C@@H](O)[C@@H]2[C@H]3C(=O)N(c4ccc(F)cc4F)C(=O)[C@@H]3CC[C@@H]12,8.95% [at 11.4 µM],–
C/C(=N\NC(=O)c1ccccc1C)c1ccc(NC(=O)c2cccs2)cc1,-5.07%,–
COc1ccc(-n2nnnc2-c2cn(C)nc2C(F)(F)F)cc1,-7.4%,–
N[C@@H](Cc1cc(-c2ccc(Cl)cc2Cl)cc(CP(=O)(O)O)c1O)C(=O)O,-17.1%,–
CC(=O)/C=C/c1ccc2ccccc2n1,-25.2%,–
O=C(CCNS(=O)(=O)c1cccs1)N1CCc2ccccc2C1,–,12.6 µM (active)
